Experimental data taken from PubChem BioAssay (NCI).
Compounds without any hit were thinned out: in the full panel of roughly 83,000, 20% have a hit.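 For each line, cells grew in 96-well plates with the test compound present at a single concentration for 48 hours.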 Activity calls are given as the source filed them. Rule for the calls: active = growth percent below 10; inactive = the rest.

Columns and labels:
Experiment in all cases: NCI-60 one-dose screen, 48 h (100 = growth as untreated, 0 = no growth, -100 = all killed)
Settings in all cases: 10 µM unless noted
HCT-15 colon = test system: HCT-15 colon
HT29 colon = test system: HT29 colon
SNB-75 CNS = test system: SNB-75 CNS
SNB-19 CNS = test system: SNB-19 CNS
PC-3 prostate = test system: PC-3 prostate
SK-MEL-5 melanoma = test system: SK-MEL-5 melanoma
UACC-62 melanoma = test system: UACC-62 melanoma
LOX IMVI melanoma = test system: LOX IMVI melanoma
SK-MEL-28 melanoma = test system: SK-MEL-28 melanoma
SK-MEL-2 melanoma = test system: SK-MEL-2 melanoma
SN12C renal = test system: SN12C renal
UO-31 renal = test system: UO-31 renal
TK-10 renal = test system: TK-10 renal
ACHN renal = test system: ACHN renal
CAKI-1 renal = test system: CAKI-1 renal
A498 renal = test system: A498 renal
CCRF-CEM leukemia = test system: CCRF-CEM leukemia
MOLT-4 leukemia = test system: MOLT-4 leukemia
U251 CNS = test system: U251 CNS
EKVX NSCLC = test system: EKVX NSCLC

Measured: growth

Cc1nc2cc(Nc3nc(Cl)nc(Nc4ccc(F)cc4)n3)ccc2n1Cc1ccccc1
inactive: HCT-15 colon 72.1% | HT29 colon 94.5% | SNB-75 CNS 90% | SNB-19 CNS 92.4% | PC-3 prostate 78.8% | SK-MEL-5 melanoma 92.4% | UACC-62 melanoma 82.4% | LOX IMVI melanoma 43.3% | SK-MEL-28 melanoma 106% | SK-MEL-2 melanoma 111% | SN12C renal 77.9% | UO-31 renal 80.7% | TK-10 renal 58.5% | ACHN renal 36.2% | CAKI-1 renal 87.7% | A498 renal 69.3% | CCRF-CEM leukemia 78.5% | MOLT-4 leukemia 90.6%

O=C1CC2c3cc(-c4cc5ccccc5o4)ccc3CCN2C(=O)N1c1ccccc1 (stereo not given)
inactive: HCT-15 colon 54.6% | HT29 colon 85.7% | SNB-75 CNS 73.8% | SNB-19 CNS 89.6% | PC-3 prostate 51.9% | SK-MEL-5 melanoma 82.7% | UACC-62 melanoma 81.1% | LOX IMVI melanoma 94.4% | SK-MEL-28 melanoma 99.8% | SK-MEL-2 melanoma 83% | SN12C renal 89.3% | UO-31 renal 58.8% | TK-10 renal 78.5% | ACHN renal 99.6% | CAKI-1 renal 80.8% | A498 renal 82% | CCRF-CEM leukemia 68.2% | MOLT-4 leukemia 64.1%

Cc1nn(-c2ccccc2)c2nc3nc4c(c(N)c3c(-c3ccc(Cl)cc3)c12)CCCC4
inactive: HCT-15 colon 93.3% | HT29 colon 91.5% | SNB-75 CNS 101% | SNB-19 CNS 108% | PC-3 prostate 94.7% | SK-MEL-5 melanoma 101% | UACC-62 melanoma 108% | LOX IMVI melanoma 94.4% | SK-MEL-28 melanoma 97.2% | SK-MEL-2 melanoma 98.3% | SN12C renal 96.3% | UO-31 renal 84.4% | TK-10 renal 112% | ACHN renal 81.8% | CAKI-1 renal 90.5% | A498 renal 97.2% | CCRF-CEM leukemia 92.5% | MOLT-4 leukemia 97%

CCCCCCCCCCCCSC1=CC(=O)C=CC1=O
inactive: HCT-15 colon 74.6% | HT29 colon 94.7% | SNB-75 CNS 44.9% | SNB-19 CNS 40.4% | PC-3 prostate 16.8% | SK-MEL-5 melanoma 97.5% | UACC-62 melanoma 96.4% | LOX IMVI melanoma 28.1% | SK-MEL-28 melanoma 110% | SK-MEL-2 melanoma 90.1% | SN12C renal 55.1% | UO-31 renal 52.8% | TK-10 renal 118% | ACHN renal 81% | CAKI-1 renal 52.6% | A498 renal 107%
active: CCRF-CEM leukemia -10% | MOLT-4 leukemia -0.985%

C=C(C)CCCC(C)CC#N (stereo not given)
inactive: HCT-15 colon 101% | HT29 colon 93.9% | SNB-75 CNS 91.3% | SNB-19 CNS 110% | PC-3 prostate 95.7% | SK-MEL-5 melanoma 99.7% | UACC-62 melanoma 111% | LOX IMVI melanoma 99.2% | SK-MEL-28 melanoma 106% | SK-MEL-2 melanoma 97.4% | SN12C renal 103% | UO-31 renal 83.6% | TK-10 renal 99% | ACHN renal 103% | CAKI-1 renal 98.5% | A498 renal 103% | CCRF-CEM leukemia 96.1% | MOLT-4 leukemia 101%

CCCCC(CCCC)(S(=O)(=O)CC)S(=O)(=O)CC
inactive: HCT-15 colon 97.7% | HT29 colon 105% | SNB-75 CNS 98.4% | SNB-19 CNS 105% | PC-3 prostate 91.6% | SK-MEL-5 melanoma 98% | UACC-62 melanoma 106% | LOX IMVI melanoma 102% | SK-MEL-28 melanoma 115% | SK-MEL-2 melanoma 108% | SN12C renal 102% | UO-31 renal 84.6% | TK-10 renal 99.2% | ACHN renal 105% | CAKI-1 renal 93.6% | A498 renal 88.7% | CCRF-CEM leukemia 91.5% | MOLT-4 leukemia 93.6%

CCN(C(=O)c1ccc2c3c(cccc13)C=C2)c1ccccc1
inactive: HCT-15 colon 88.7% | HT29 colon 88.8% | SNB-75 CNS 88.9% | SNB-19 CNS 93.7% | PC-3 prostate 83.7% | SK-MEL-5 melanoma 93.9% | UACC-62 melanoma 80.3% | LOX IMVI melanoma 108% | SK-MEL-28 melanoma 108% | SK-MEL-2 melanoma 84.9% | SN12C renal 94.7% | TK-10 renal 110% | ACHN renal 100% | CAKI-1 renal 88.7% | A498 renal 90.2% | CCRF-CEM leukemia 104% | MOLT-4 leukemia 88.6%

COc1ccc(-c2c3c(N)c4c(nc3nc3c2c(C)nn3-c2ccccc2)CCCCC4)cc1
inactive: HCT-15 colon 73.9% | HT29 colon 41.4% | SNB-75 CNS 79.8% | SNB-19 CNS 93.7% | PC-3 prostate 70.4% | SK-MEL-5 melanoma 90.6% | UACC-62 melanoma 98% | LOX IMVI melanoma 90.6% | SK-MEL-28 melanoma 98% | SK-MEL-2 melanoma 83.3% | SN12C renal 93% | UO-31 renal 61.6% | TK-10 renal 74.8% | ACHN renal 77.9% | CAKI-1 renal 84.2% | A498 renal 87.9% | CCRF-CEM leukemia 48% | MOLT-4 leukemia 49.5%

COC(=O)[C@H]1CCCN1C(=O)[C@H]1CCCN1C(=O)[C@@H](Cc1c[nH]c2ccccc12)NC(=S)Nc1cc(C(F)(F)F)cc(C(F)(F)F)c1
inactive: HCT-15 colon 55.5% | HT29 colon 39% | SNB-75 CNS 40.3% | SNB-19 CNS 36.8% | PC-3 prostate 34% | UACC-62 melanoma 58.7% | LOX IMVI melanoma 44.2% | SK-MEL-28 melanoma 53% | SK-MEL-2 melanoma 93.2% | SN12C renal 43.2% | UO-31 renal 41.1% | TK-10 renal 78.4% | ACHN renal 44.3% | CAKI-1 renal 28.5% | A498 renal 56% | CCRF-CEM leukemia 36% | MOLT-4 leukemia 21.2%

CCOC(=O)C1=C(C)N2C(=NC3=C(CCCC/C3=C\c3cc(OC)c(OC)c(OC)c3)C2c2cc(OC)c(OC)c(OC)c2)S1 (stereo not given)
inactive: HCT-15 colon 44.8% | HT29 colon 66.8% | SNB-75 CNS 89.4% | U251 CNS 67.7% | PC-3 prostate 49.8% | UACC-62 melanoma 39.9% | LOX IMVI melanoma 74.1% | SK-MEL-28 melanoma 82.9% | SN12C renal 75.2% | UO-31 renal 54.3% | ACHN renal 69.6% | CAKI-1 renal 65.6% | A498 renal 52% | CCRF-CEM leukemia 70.9% | MOLT-4 leukemia 45.3%

Cc1nc(NC(=O)COc2cccc(/C=C3\COc4ccccc4C3=O)c2)sc1C
inactive: SNB-75 CNS 54.2% | A498 renal 87.2%
active: HCT-15 colon -63.8% | HT29 colon -100% | U251 CNS -100% | SK-MEL-5 melanoma -81.8% | UACC-62 melanoma -18.9% | LOX IMVI melanoma -94.3% | SK-MEL-28 melanoma -61.2% | SK-MEL-2 melanoma -77% | EKVX NSCLC -23.3% | SN12C renal -46.1% | UO-31 renal -80.1% | TK-10 renal -74.1% | ACHN renal -96.9% | CAKI-1 renal -94.3% | CCRF-CEM leukemia -74.7% | MOLT-4 leukemia -36.8%

Clc1nc(-c2ccccn2)nc2sc3c(c12)CCCCCC3
active: ACHN renal -20.4% | CAKI-1 renal -65.2%
inactive: HCT-15 colon 84.2% | HT29 colon 99.3% | SNB-75 CNS 85% | U251 CNS 97.2% | PC-3 prostate 92.2% | UACC-62 melanoma 96% | LOX IMVI melanoma 67.8% | SK-MEL-28 melanoma 89.3% | SN12C renal 84.9% | UO-31 renal 16.4% | A498 renal 118% | CCRF-CEM leukemia 72.4% | MOLT-4 leukemia 67.7%

CC[Si](CC)(CC)OC1[C@@H](O[Si](CC)(CC)CC)[C@@H](CNC(=O)NC)O[C@H]1n1cnc2c(NC(=O)Nc3ccccc3)ncnc21 (stereo not given in full)
inactive: HCT-15 colon 86.2% | HT29 colon 50.2% | SNB-75 CNS 78.1% | U251 CNS 82.8% | PC-3 prostate 11.2% | SK-MEL-5 melanoma 95.1% | UACC-62 melanoma 73% | LOX IMVI melanoma 93.7% | SK-MEL-28 melanoma 104% | SN12C renal 93.6% | UO-31 renal 40.1% | ACHN renal 88.4% | CAKI-1 renal 69% | A498 renal 38.6% | CCRF-CEM leukemia 38.5%
active: MOLT-4 leukemia -10.9%

O=c1nc(NO)[nH]c(=O)n1Cc1ccc(F)cc1
inactive: HCT-15 colon 107% | HT29 colon 105% | SNB-75 CNS 86.1% | U251 CNS 98.6% | PC-3 prostate 94.1% | UACC-62 melanoma 108% | LOX IMVI melanoma 101% | SK-MEL-28 melanoma 102% | SN12C renal 107% | UO-31 renal 84.2% | ACHN renal 101% | CAKI-1 renal 111% | A498 renal 128% | CCRF-CEM leukemia 105% | MOLT-4 leukemia 103%

COC(=O)c1cc(-c2ccc(C)cc2)n(C(=O)CSc2nc3sc(C(N)=O)c(C)c3c(=O)n2Cc2ccccc2)n1
active: A498 renal -32.1%
inactive: HCT-15 colon 98.1% | HT29 colon 115% | SNB-75 CNS 83.3% | U251 CNS 102% | PC-3 prostate 86.1% | SK-MEL-28 melanoma 112% | SK-MEL-2 melanoma 110% | UO-31 renal 87.5% | TK-10 renal 106% | ACHN renal 98.8% | CAKI-1 renal 97.7% | CCRF-CEM leukemia 93.2% | MOLT-4 leukemia 95.1%

CC1=CN2C(=NC3=C(CCCC/C3=C\c3ccccc3)C2c2ccccc2)S1 (stereo not given)
inactive: HCT-15 colon 94.8% | HT29 colon 91.7% | SNB-75 CNS 82.5% | U251 CNS 96.5% | PC-3 prostate 99.2% | UACC-62 melanoma 83.8% | LOX IMVI melanoma 97.5% | SK-MEL-28 melanoma 107% | SN12C renal 96.3% | UO-31 renal 78.1% | ACHN renal 99.5% | CAKI-1 renal 96.3% | A498 renal 117% | MOLT-4 leukemia 99.8%

O=c1nc(NO)[nH]c(=O)n1Cc1ccccc1
inactive: HCT-15 colon 101% | HT29 colon 103% | SNB-75 CNS 92.8% | U251 CNS 99.7% | PC-3 prostate 98.1% | UACC-62 melanoma 105% | LOX IMVI melanoma 103% | SK-MEL-28 melanoma 107% | SN12C renal 113% | UO-31 renal 90.3% | ACHN renal 101% | CAKI-1 renal 93.1% | A498 renal 100% | CCRF-CEM leukemia 108% | MOLT-4 leukemia 109%

NC(=O)c1nc2c([nH]c1=O)CCCC2
inactive: HCT-15 colon 102% | HT29 colon 101% | SNB-75 CNS 89.6% | U251 CNS 106% | PC-3 prostate 101% | UACC-62 melanoma 106% | LOX IMVI melanoma 99.1% | SK-MEL-28 melanoma 103% | SK-MEL-2 melanoma 106% | EKVX NSCLC 114% | SN12C renal 107% | UO-31 renal 83.5% | TK-10 renal 102% | ACHN renal 106% | CAKI-1 renal 93% | A498 renal 99.4% | CCRF-CEM leukemia 94.4% | MOLT-4 leukemia 97.3%
